Sampled rows, rich in hits. Any-hit rate of the full collection: about 7.3%.
Rab9 promoter act: qHTS Assay for Rab9 Promoter Activators; 2.8% of 320,000 active; Huh7 Rab9 promoter-luciferase reporter, luminescence, 24 h; Potency, µM (doses to about 9.22 µM), for inactives: at the top dose activation, negative = inhibition, hits mostly activators; note: % of control where 0% means no effect; nearly all actives have a fitted effect of over 60% in size
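Quantitative HTS format; Huh7 Rab9-luciferase reporter cells (1500/well) receive compound 2 h post-plating, incubate 24 h at 37 °C, then get luciferase reagent for 10 min before luminescence reading.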
NPC1 promoter act: qHTS Assay for NPC1 Promoter Activators; 2.4% of 320,000 active; Huh7 NPC1 promoter luciferase reporter, 24 h; AID 485313, 2010; Potency, µM (titrated, usually from 9.22 µM), for inactives: at the highest dose activation, actives largely listed as activators; note: % of control where 0% means no effect; nearly all actives have a fitted effect of over 60% in size
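Readout is luciferase luminescence, reflecting NPC1 promoter activation in stably transfected Huh7 cells after 24 h compound exposure at 37 °C in reduced-serum medium with 10% FBS.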
SMN2 splice enh: qHTS Assay for Enhancers of SMN2 Splice Variant Expression. HEK293 SMN2-luciferase splicing reporter, luminescence, 30-36 h. Potency, µM (series often up to 46.1 µM), without a hit: top-dose activity change, positive = activation, actives largely listed as activators. 2.8% of 210,000 active. AID 1458, 2008; note: % of control where 0% means no effect; nearly all actives have a fitted effect of over 55% in size
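qHTS luciferase splicing reporter: luminescence rises when SMN2 exon 7 is included in transfected HEK293 cells. Compound exposure lasted 30-36 h at 37C, with 4.5 mM final sodium butyrate as control, followed by a ONE-Glo read.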
FLuc modulator: qHTS profiling assay for firefly luciferase inhibitor/activator using purifed enzyme and Km concentrations of substrates (counterscreen for miR-21 project) | 6.9% of 360,000 active | purified FLuc, Km substrates, luminescence inhibition | AID 588342, 2011 | Potency, µM (doses to about 57.5 µM), inactives show top-dose activity change, negative = inhibition, hits mostly inhibitors;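 note: plate controls were vehicle for no effect and reference inhibitor for full effect; nearly all actives have a fitted effect of over 55% in size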
Target sequence (P08659 whole entry, looked up): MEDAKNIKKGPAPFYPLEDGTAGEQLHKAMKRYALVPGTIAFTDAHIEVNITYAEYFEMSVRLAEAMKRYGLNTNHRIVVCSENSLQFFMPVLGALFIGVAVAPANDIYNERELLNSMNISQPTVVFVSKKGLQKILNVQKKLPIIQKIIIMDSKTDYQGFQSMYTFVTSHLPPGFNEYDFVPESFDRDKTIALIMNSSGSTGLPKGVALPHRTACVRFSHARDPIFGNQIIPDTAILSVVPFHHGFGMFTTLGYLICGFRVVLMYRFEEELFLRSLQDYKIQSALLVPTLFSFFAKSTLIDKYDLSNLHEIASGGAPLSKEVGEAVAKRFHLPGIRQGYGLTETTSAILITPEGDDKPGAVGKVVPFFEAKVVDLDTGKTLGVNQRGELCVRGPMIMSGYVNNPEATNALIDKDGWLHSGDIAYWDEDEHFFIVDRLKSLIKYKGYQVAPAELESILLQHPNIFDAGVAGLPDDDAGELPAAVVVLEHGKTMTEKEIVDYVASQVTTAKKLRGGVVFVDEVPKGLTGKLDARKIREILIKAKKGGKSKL
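Purified P. pyralis luciferase, 10 nM final, with Km-level 10 uM D-luciferin and 10 uM ATP in 50 mM Tris acetate pH 7.5, 10 mM Mg acetate, 0.01% Tween-20, 0.05% BSA; 6-point qHTS titration about 60 µM downward; luminescence read.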
p53 reactivation: qHTS assay for re-activators of p53 using a Luc reporter; H1299 p53-A138V BP100-luciferase reporter, luminescence, 24 h; 0.063% of 320,000 active; Potency, µM (titrated, usually from 92.2 µM), inactives show at the highest dose activity change, positive = activation, most hits filed as activators; AID 504706, 2011; note: % of control where 0% means no effect; nearly all actives have a fitted effect of over 45% in size
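p53-null H1299 cells stably carrying temperature-sensitive p53-A138V and a BP100-luciferase reporter were pinned with compounds (4-point, 1:5 series) and held 24 hrs at 37 deg C. Luminescence was read 10 min after detection reagent.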
ELG1 genotoxic: qHTS screen for small molecules that induce genotoxicity in human embryonic kidney (HEK293T) cells expressing luciferase-tagged ELG1; HEK293T ELG1-luciferase reporter, luminescence, 16 h; Potency, µM (doses to about 46 µM), inactives show at the highest dose activity change, positive = activation, hits mostly activators; 1.3% of 330,000 active; AID 504466, 2011; note: % of control where 0% means no effect; nearly all actives have a fitted effect of over 60% in size
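Screening used a luciferase reporter fused to human ELG1 in HEK293T cells. Luminescence was read on a CCD plate imager after 16 hr exposure and 30 min ONE-Glo incubation.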
* = called active by the depositor; ? = inconclusive; nt = no result shown; [ ] = dose if it differs, or a comment. Calls come from the whole dose curve; as a rule, active = well fitted curve in the direction sought with a large enough effect; inconclusive = small, poorly fitted or top-dose-only effect, or another doubt; inactive = no such curve, though single readings can be large; an effect the other way counts as inactive or inconclusive. Potency is the fitted concentration of half-maximal effect.

SMILES | Rab9 promoter act | NPC1 promoter act | SMN2 splice enh | FLuc modulator | p53 reactivation | ELG1 genotoxic
CCOc1ccc(N2C(=O)c3cccnc3C2Nc2ccc(F)cc2)cc1 (stereo unspecified) | 0% | 3% | -8% | -9% | -9% | 0%
CC(=O)NNc1nc2ccccc2s1 | 4% | 1% | -24% | 3% | 5% | -1%
O=C(NC(=S)Nc1ccccn1)c1ccccc1 | 0.13µM* | 0.32µM* | nt | 7.6µM* | ? | 1.6µM*
Cc1ccccc1CNC(=O)Nc1ccc2c(c1)N(C)C(=O)c1ccccc1S2 | nt | nt | nt | -1% | nt | nt
CCOC(=O)c1ccc2[nH]c3c(c2c1)CCCC3 | ? | 2.8µM* | nt | 11µM* | -2% | 23µM*
CN(Cc1ccccc1)C1CCN(Cc2ccccc2[N+](=O)[O-])CC1 | -6% | -4% | nt | 9% | nt | -4%
O=c1cc(-c2ccccc2)oc2cc(O)cc(O)c12 | nt | nt | 4µM* | nt | nt | nt
CCCCc1nnc(SCc2cc(=O)c3cc(C(=O)OCC)ccc3[nH]2)n1C | nt | nt | nt | -11% | nt | nt
Cc1nn(C)c(C)c1/C=C/C(=O)c1ccccc1 | 3.5µM* | ? | -36% | 19µM* | ? | 16µM*
O=C(O)c1cccc(-c2noc(-c3cccc(Cl)c3)n2)c1 | ? | 0.089µM* | nt | 0.019µM* | 44% | ?
COc1cccc(/C(C)=N/N=C(\C)c2cccc(OC)c2)c1 | 3.2µM* | ? | nt | 6.7µM* | nt | ?
CCCCN(C(=O)c1cccc(S(=O)(=O)N2CC(C)OC(C)C2)c1)c1c(N)n(CC(C)C)c(=O)[nH]c1=O (stereo unspecified) | 2% | 0% | nt | 3% | 21% | 0%
CN1CCN(c2ccc(NC(=O)Cc3ccccc3)cc2)CC1 | ? | ? | 17% | 19µM* | ? | 12µM*
CC(=O)Nc1ccc(NC(=O)Nc2ccccc2C)cc1 | 4% | 11% | nt | ? | 5% | 3%
O=C(NCC1CCCO1)c1cc(-c2ccccc2F)no1 (stereo unspecified) | 2.8µM* | ? | nt | 15µM* | ? | ?
N#CCCn1c(=O)c(-c2ccccc2)nc2cnc(OCc3ccccc3)nc21 | nt | nt | -17% | nt | nt | nt
Cc1cccc(-c2cc(C(=O)Nc3ccc4c(c3)OCCO4)c3ccccc3n2)c1 | 14% | -1% | -9% | 6.7µM* | 11% | -7%
CCCC(=O)Nc1nc2ccc3nc(C)sc3c2s1 | ? | 19% | ? | ? | ? | ?
O=C(Cc1csc(NC(=O)Nc2ccc(Cl)cc2)n1)NC1CCCC1 | -3% | 17% | nt | 4.8µM* | 22% | 0%
COc1ccc(/C=C2\SC(N3CCCCC3)=NC2=O)cc1OC | -5% | 1% | nt | 11µM* | 5% | ?
COCc1nn2cc(-c3ccc(C)cc3)nc2s1 | nt | nt | 2.5µM* | 1.3µM* | nt | nt
O=Cc1cccc(Br)c1 | nt | nt | 1% | nt | nt | nt
CC(=O)c1c(C)oc2ccc(N(C(=O)Oc3ccccc3)S(=O)(=O)c3ccc(Cl)cc3)cc12 | nt | nt | -9% | 4% | nt | nt
Cc1noc(C(=O)Nc2cccnc2Cl)c1Cl | 12% | -3% | nt | 4% | 1% | 1%
Cc1cnc(C(=O)Nc2nnc(C)s2)cn1 | 12% | 23% | 1% | -14% | 2% | 13%
SMILES | Rab9 promoter act | NPC1 promoter act | SMN2 splice enh | FLuc modulator | p53 reactivation | ELG1 genotoxic
COC(=O)[C@@H]1C[C@H]1[C@@H](NC(C)=O)c1ccccc1 | nt | nt | 4% | nt | nt | nt
CCOc1ccc(/C=N/NC(=O)c2ccc(Cn3cc([N+](=O)[O-])cn3)o2)cc1 | nt | nt | 27% | 4.8µM* | nt | nt
CS(=O)(=O)c1ncc(N(Cc2ccco2)Cc2cccs2)c(C(=O)Nc2ccccc2F)n1 | nt | nt | nt | -6% | nt | nt
COc1ccccc1N1CCN(C(=O)c2oc3ccccc3c2N)CC1 | nt | nt | -4% | -8% | nt | nt
CN(C)c1ccc(C(=O)/C=C/c2cccnc2)cc1 | ? | ? | nt | 3µM* | ? | 15%
CC(C)c1ccc(-c2noc(SCC(=O)N3CCN(c4ccccc4F)CC3)n2)cc1 | nt | nt | nt | 2.4µM* | nt | nt
COc1ccc(-c2nnn(Cc3ccccc3)n2)cc1 | 3.2µM* | ? | nt | 21µM* | ? | ?
O=C(Nc1ccc(Cl)cc1)c1ccc2nsnc2c1 | 4µM* | 2.5µM* | 11µM* | ? | ? | 16%
CC(C)(C)c1cc2nc(N)nc(N)n2n1 | -8% | 0% | nt | -18% | 4% | 1%
Fc1cccc(Cl)c1CSc1nnnn1-c1ccc2c(c1)OCO2 | 6% | 1% | 4% | -1% | 0% | -1%
Cc1cc(C(=O)COC(=O)c2cccn2C)c(C)n1Cc1ccco1 | 0.63µM* | 0.79µM* | ? | 0.6µM* | -5% | 0.41µM*
N/C(=N\OC(=O)C12CC3CC(CC(C3)C1)C2)c1ccccc1 | 1% | 16% | 1% | 4.8µM* | 11% | 11%
CCOc1cc2sc(N3CCC(C(=O)Nc4cc(C)cc(C)c4)CC3)nc2cc1Br | nt | nt | nt | -1% | nt | nt
CCc1nnc(NS(=O)(=O)c2ccc(N/C=C\C(=O)c3ccc(F)cc3)cc2)s1 | -3% | 3% | -1% | 19µM* | -2% | 0%
CCN(CC)c1ccc(/C=N/NC(=O)c2ccc([N+](=O)[O-])cc2)cc1 | 3% | -3% | nt | 8% | 0% | 6%
CN(CCC#N)c1ccc(/C=C(\C#N)c2ccccn2)cc1 | 0.5µM* | 0.5µM* | 1µM* | 1.5µM* | ? | 0.65µM*
COc1cc(OC)cc(C(=O)NNC(=O)c2ccccn2)c1 | -4% | -4% | nt | 3% | ? | ?
CC(C)CCNc1nc2c(S(=O)(=O)c3ccc(Br)cc3)nnn2c2ccsc12 | nt | nt | nt | -3% | nt | nt
CC(OC(=O)c1ccccc1C(=O)N(C)c1ccccc1)C(=O)Nc1ccc(C(N)=O)cc1 (stereo unspecified) | 2% | 7% | nt | -2% | 2% | 2%
CN(CCCC1CCCC1)C(=O)CCc1nnc(-c2ccccc2)o1 | 2.5µM* | ? | 13µM* | 12µM* | 23% | 21µM*
COc1ccc(Cl)cc1NC(=O)Nc1ccccc1SC | -4% | -1% | -4% | 6% | 1% | 10%
